# Screening results deposited in PubChem BioAssay by National Center for Advancing Translational Sciences (NCATS).
# A selection: hits, their analogues and other compounds. The true share with any hit is near 21%.
# Cycloheximide cs: affects cycloheximide protein synthesis inhibition readout, counter-screen. cell reporter, cycloheximide protein synthesis inhibition counterscreen. max response, %. 12% of 300,000 active. AID 2314; in the data active = max response mostly above about 13%, no sharp cut-off; inactive = mostly below about 14%; note: read at 38.3 µM for the half of the compounds with a filed dose; 0% is about no effect
# Pf growth 48h: inhibits P. falciparum growth in the first generation, 48 h; P. falciparum luciferase growth in erythrocytes, 48 h; Potency, µM (doses to about 28.7 µM), without a hit: at the top dose activity change, negative = inhibition, actives largely listed as inhibitors; 5.9% of 310,000 active; AID 504832; note: potency is the fitted concentration of half-maximal effect; % is set by controls: 0 for no effect and ±100 for the full control effect
#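 Read-out is firefly luciferase luminescence from an integrated reporter in P. falciparum, so falling signal marks reduced parasite growth. Infected erythrocytes were at 2% hematocrit and 0.1% parasitemia (final) in Albumax-supplemented RPMI 1640.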
# Pf growth 96h: inhibits malaria parasite growth, 96 h; Potency, µM (series often up to 28.7 µM), without a hit: at the highest dose activity change, negative = inhibition, most hits filed as inhibitors; 6.9% of 320,000 active; P. falciparum luciferase reporter growth, 96 h; AID 504834; note: potency is the fitted concentration of half-maximal effect; % is set by controls: 0 for no effect and ±100 for the full control effect
#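 Cell-based qHTS: luciferase-tagged P. falciparum in erythrocytes (2% hematocrit, 0.05% parasitemia final) incubated with compounds for 96 hours, 37 C, 5% CO2; luciferase detection reagent then added and luminescence measured.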
# Shiga inhibitor: Shiga toxin inhibition | AID 2315 | Vero cells, Shiga toxin protein synthesis inhibition reporter | 9.2% of 290,000 active | inhibition, % at 38.7 µM; in the data active = inhibition mostly above about 28%, no sharp cut-off; inactive = mostly below about 43%; note: 0% is about no effect
# NS1 inh: influenza NS1 inhibition; 0.4% of 270,000 active; Potency, µM (titrated, usually from 46.1 µM), inactives show at the top dose activity, positive = more growth; AID 2326; calls by dose curve; note: potency is the fitted concentration of half-maximal effect; actives are rising curves; nearly all actives have a fitted effect of over 50% in size
#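 Growth recovery, yeast-based: influenza A NS1 expressed in S. cerevisiae causes slow growth, and suppressors are detected by OD600. The parent strain without NS1 is used as positive control.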
# * = called active by the depositor; ? = inconclusive; / = no result shown; [ ] = remark or other dose. Unless noted, calls come from the whole dose curve; as a rule, active = well fitted inhibition curve with a large enough effect; inconclusive = small, poorly fitted or top-dose-only effect, or another doubt; inactive = no such curve, though single readings can be large or run the other way.
SMILES,Cycloheximide cs,Pf growth 48h,Pf growth 96h,Shiga inhibitor,NS1 inh
Cc1c(/C=N/NC(=O)c2ccc3c(c2)OCO3)cnn1C,11,2%,9%,31,-1%
Cc1ccc2c(c1)N(C(=O)CCC(=O)NCCCN1CCOCC1)CC(C)O2 (stereo not given),-2,5%,-4%,7,2%
CS(=O)(=O)Oc1ccc2c(c1)O/C(=C\c1cccnc1)C2=O,12,12%,59%,20*,6%
COc1ccc(OC)c(Nc2nc(-c3cccs3)cs2)c1,23*,1%,/,17,?
C=C(C)COc1ccc2c(C)c(CC(=O)N3C[C@H]4C[C@@H](C3)c3cccc(=O)n3C4)c(=O)oc2c1,1,?,?,-2,9%
CC(C)Cc1cc(C(=O)N2CCCC(CCC(=O)N(C)CCc3ccccn3)C2)no1 (stereo not given),4,0%,-10%,24,-5%
COC(C[C@@H]1O[C@H]1[C@H](O)COCc1ccccc1)OC,-3,45%,0%,2,0%
CCN(c1ccccc1)S(=O)(=O)c1ccc(C(=O)N(CCCN(C)C)c2nc3c(C)cccc3s2)cc1,-2,15µM*,9.3µM*,-2,4%
Cn1c(CNC(=O)c2ccccc2F)cc2ccccc21,16*,6%,86%,-2,11%
CC1CN(C(=O)c2cc(S(=O)(=O)N(C)c3ccc(F)cc3)ccc2Cl)CC(C)O1 (stereo not given),6,-20%,-13%,-12,20%
CCN1CCN(c2ccc(S(=O)(=O)N3CCCCC3)cc2NC(=O)c2ccc([N+](=O)[O-])s2)CC1,/,4.7µM*,1.7µM*,/,/
COc1ccc(NC(=O)C2CCCCN2S(=O)(=O)c2ccc(F)cc2)cc1 (stereo not given),4,-12%,0.59µM*,7,-11%
O=C(Nc1ccccc1Cl)C1Cc2ccccc2O/C1=N\O (stereo not given),44*,65%,?,87*,-7%
CCN(CC)CC(=O)c1ccc(-c2ccccc2)cc1,18,?,-2%,20,-26%
CCCC(NS(=O)(=O)c1ccc(-c2ccc(=O)[nH]n2)s1)c1cccs1 (stereo not given),23*,4%,?,23*,9%
CCN(c1ccc(OC)cc1)S(=O)(=O)c1nnc(NC(=O)CC(C)C)s1,-7,-16%,?,-3,0%
O=C(Nc1cccc([N+](=O)[O-])c1)Nc1ccc2c(c1)OCCO2,33*,8%,57%,53,-2%
CCOc1ccc(CC2c3cc(OCC)c(OCC)cc3CCN2C(=O)c2cc(OC)c(OC)c(OC)c2)cc1OCC (stereo not given),-3,1.5µM*,1.3µM*,2,9%
O=C(Nc1ccc2ccccc2c1)c1cccc([N+](=O)[O-])c1,20*,39%,?,74*,0%
C/C(=N\N1CCCCCC1)c1c(O)n(C2CCCCC2)c(=O)[nH]c1=O,11,?,13µM*,22,1%
O=C(NC(=S)NCC1CCCO1)c1ccc(Cl)cc1 (stereo not given),29*,67%,15%,41*,14%
COc1ccc(Cl)cc1C(=O)NCCCn1ccnc1,-2,33%,-7%,2,4%
CCC(CC)C(=O)Nc1nnc(SCC(=O)NC2CC2)s1,-2,17%,11%,-12,4%
Cc1cccc(CN2CCc3c([nH]c4ccccc34)C2CC(C)C)n1 (stereo not given),1,9.3µM*,10µM*,-10,5%
COc1ccc([N+](=O)[O-])cc1-n1cnnn1,1,12%,1.5µM*,-4,-1%
SMILES,Cycloheximide cs,Pf growth 48h,Pf growth 96h,Shiga inhibitor,NS1 inh
CC(OC(=O)c1ccc(NC(=O)CC#N)cc1)C(=O)NCCC1=CCCCC1 (stereo not given),/,9.3µM*,10µM*,/,/
Cc1ccc(CCNC(=O)CCCn2nc(C)c3c(C)n(-c4ccc(C)cc4)nc3c2=O)cc1,2,1%,?,-3,9%
COc1ccc(CCC(=O)N2CC(C)OC(C)C2)cc1 (stereo not given),12,0%,/,6,?
COc1cc(OC)c2c(c1O)OC(c1ccccc1)CC2=O (stereo not given),-3,32%,9%,-9,2%
Cc1cc(C)n(-c2nc3ccccc3nc2N2CCN(C(=O)c3ccc(F)cc3)CC2)n1,-5,?,/,-10,-26%
Clc1ccc(OCCn2ccnc2)c(Cl)c1,-5,?,19%,-9,-46%
CCN1CCN(C(=O)c2ccc(-c3nc4ccccc4s3)s2)CC1,42*,436%,322%,103*,/
Cc1ccc(Cl)cc1N1CCN(Cc2cc3c(cc2O)CCC3)CC1,-1,/,0.15µM*,-15,7%
O=C(Nc1ccc(OC(F)(F)F)cc1)c1ccc2nccnc2c1,27*,20%[5.75 µM],18%,79*,/
CC(C)(C)OC(=O)N/N=C\c1ccc(OC(=O)c2ccco2)cc1,38*,257%,-13%,79*,/
O=C(Nc1cccc(S(=O)(=O)N2CCOCC2)c1)c1c2c(nc3ccccc13)CCC2,-6,?,?,9,4µM*
CCCCNC(=O)c1cc2c(=O)n3cccc(C)c3nc2n(CCN2CCOCC2)c1=N,-4,3.7µM*,?,10,0%
CCOc1ccc(NC(=O)NC2CCCCCCC2)cc1,51*,80%,?,91*,1%
CCCn1cnc2c(=S)nc(N)[nH]c21,1,?,-22%,-8,4%
CCc1ccc(/C=C2\SC(=S)N(CCCC(=O)Nc3ccccc3C(=O)O)C2=O)cc1,-11,-3%,17µM*,5,4%
CC1CC=CC2C1C(=O)N(Cc1ccccc1)C2c1ccc(Br)cc1F (stereo not given),18,/,/,35,/
O=C(Cc1ccc(Cl)c(Cl)c1)NC1CCCCCC1,12*,-16%,?,79*,-2%
O=C(Nc1cccc(F)c1)N1CC=C(c2ccc(Cl)cc2)CC1,46*,/,5.9µM*,75*,-140%
Cc1nonc1C1CCCN1Cc1cn[nH]c1-c1ccc(-c2ccccc2)cc1 (stereo not given),11,-17%,?,20,23%
CC(Oc1ccc2c(-c3ccccc3)cc(=O)oc2c1)C(=O)O (stereo not given),-5,31%,35%,-9,10%
Oc1ccc2ccccc2c1CN1CCN(c2ccccc2F)CC1,-3,?,31%,-8,-16%
O=C(CNC(=O)c1cccc(F)c1)N/N=C/c1cc(Br)ccc1OC(=O)/C=C/c1ccco1,-2,13µM*,13µM*,14,7%
Cc1ccc(NC(=O)c2cc([N+](=O)[O-])ccc2NCc2cccnc2)cc1,8,13µM*,?,-16,2%
Cc1ccc(NC(=O)COC(=O)CCc2ccc(S(=O)(=O)N3CCOCC3)cc2)cc1F,1,12%,-1%,-2,/
COc1cccc(C(=O)N2CCN(c3ccc(N4CCOCC4)nn3)CC2)c1,/,-19%,?,/,/
CCc1cc(CN2CCOCC2)c(NC(=O)c2ccccc2)s1,27*,8%,-5%,79*,/
N#Cc1ccc(S(=O)(=O)Nc2ccc3ccccc3n2)cc1,8,45%,-8%,-2,-1%
CCn1c(SCC(=O)N2CCCCCC2)nc2ccccc2c1=O,-2,?,?,-4,-1%
CCOc1ccc(NC(=O)CSc2nc(-c3cccs3)cc(C(F)(F)F)n2)c([N+](=O)[O-])c1,-2,6%,-5%,-1,6%
